Most compounds without a hit are left out; they make up all but 31% or so of the library.
CYP2C9 act: increases human cytochrome P450 2C9 activity | P11712 | recombinant CYP2C9, luciferin-H conversion, luminescence; stronger effect = higher value; factor 1 = untreated enzyme, 0 = blocked | activation factor at 5 µM | 96,000 tested, 1.4% active;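 active means activation factor of 2 or more for CYP2C9 at a 5 µM dose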
PLAP act: human PLAP activation; 96,000 tested, 1.2% active; purified PLAP enzyme, luminescent substrate read-out; stronger effect = higher value; AID 696; P05187; activation fold at 20 µM; in the data active means activation fold above about 2
CYP2C19 act: activators of human cytochrome P450 2C19. P33261. activation factor at 5 µM. recombinant CYP2C19, luciferin-H EGE luminescence; stronger effect = higher value; 0 = fully inhibited enzyme, 1 = untreated enzyme. AID 1025. 96,000 tested, under 10 active;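 active means activation factor of at least 2 at 5 µM in the primary screen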
Target sequence (P33261 whole entry, looked up): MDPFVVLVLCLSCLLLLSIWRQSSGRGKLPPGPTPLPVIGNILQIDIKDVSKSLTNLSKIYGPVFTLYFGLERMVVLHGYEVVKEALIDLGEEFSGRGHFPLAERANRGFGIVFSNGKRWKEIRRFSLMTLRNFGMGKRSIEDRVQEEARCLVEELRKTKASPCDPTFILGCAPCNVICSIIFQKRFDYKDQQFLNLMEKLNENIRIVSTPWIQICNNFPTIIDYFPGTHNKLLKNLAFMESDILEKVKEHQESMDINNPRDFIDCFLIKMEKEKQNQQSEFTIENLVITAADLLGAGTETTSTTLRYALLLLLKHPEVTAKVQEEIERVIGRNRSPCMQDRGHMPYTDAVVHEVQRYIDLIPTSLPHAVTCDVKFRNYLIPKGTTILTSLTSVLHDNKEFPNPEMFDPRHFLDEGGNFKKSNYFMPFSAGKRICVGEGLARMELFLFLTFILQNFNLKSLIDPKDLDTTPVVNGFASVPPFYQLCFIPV
CYP2C19 inhib: inhibitors of human CYP2C19; CYP2C19 Supersomes, luciferin-H EGE luminescence, 30 min; 96,000 tested, 21% active; inhibition, % at 5 µM;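 active means CYP2C19 inhibition above a set limit at 5 µM in the primary screen, cut at about 50% in these data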
CYP2C9 inh: blocks human cytochrome P450 2C9. CYP2C9 Supersomes, luciferin-H conversion, luminescence. inhibition, % at 5 µM. 96,000 tested, 20% active;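 active means blocking of liver enzyme CYP2C9 beyond about 50% at 5 µM, limit read from the data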
Of the large screens only hits and unclear results are named; the others gave an inactive call.

COc1ccc(NC(=O)Cn2c(=O)sc3ccccc32)cc1	none
CCC(C)C(NC(=O)C(N)CC(C)C)C(=O)NC(CCC(=O)OCc1ccccc1)C(N)=O (stereo not drawn)	none
CC1CC(C)CN(c2oc(-c3ccccc3Cl)nc2C#N)C1 (stereo not drawn)	none
CCOc1cc(CNCCSc2nnnn2C)cc(Br)c1OCc1ccccc1	PLAP act 2, CYP2C19 inhib 93.6, CYP2C9 inh 81.4
CCCC(c1nnnn1Cc1cccs1)N1CCN(c2nc3ccccc3s2)CC1 (stereo not drawn)	none
CC1CCCCC1NC(=O)CN(C)S(=O)(=O)c1cccc2nsnc12 (stereo not drawn)	none
COc1ccc(N2CCN(C(=O)CCCn3c(=S)[nH]c4cc5c(cc4c3=O)OCO5)CC2)cc1	CYP2C9 inh 74
Cc1ccc(/C(COc2ccccc2O)=N\O)cc1	CYP2C19 inhib 76
COc1ccc(CCNS(=O)(=O)c2ccccc2)cc1OC	none
O=C(Nc1ccc(Cl)c(C(F)(F)F)c1)C1CCCN(S(=O)(=O)c2cnc[nH]2)C1 (stereo not drawn)	CYP2C19 inhib 93, CYP2C9 inh 94
CC(C)OCCCNC(=O)c1cccs1	none
O=C(c1ccc2c(c1)OCO2)N(CC1CCCO1)C1(C(=O)NC2CCCCC2)CCCCC1 (stereo not drawn)	CYP2C19 inhib 69.6, CYP2C9 inh 71.1
Oc1ccc(C=Nc2ccc3ncccc3c2)c(O)c1	CYP2C19 inhib 55.8
COc1ccc(-c2nc(CS(=O)CC(=O)NCCCN3CCCC3)c(C)o2)cc1OC (stereo not drawn)	none
CCCn1c(SCc2nc(-c3cccs3)no2)nnc1-c1ccncc1	CYP2C19 inhib 56
O=C(NC1CCCCCCC1)C1CCCN(S(=O)(=O)c2cnc[nH]2)C1 (stereo not drawn)	CYP2C19 inhib 87, CYP2C9 inh 55
COC(=O)c1ccc(C2C(Oc3ccccc3)C(=O)N2CCc2ccc(F)cc2)cc1 (stereo not drawn)	none
CCOC(=O)CC1=C(C(=O)OCC)C(c2ccc(OC)cc2OC)C(C#N)=C(N)O1 (stereo not drawn)	CYP2C9 inh 63.9
N#CC(=C1CCCC1)c1nc(-c2ccccc2O)cs1	CYP2C19 inhib 71.5
CCOC(=O)c1ccc(NC(=O)C(C)N2C(=O)c3ccccc3C2=O)cc1 (stereo not drawn)	none
CN(CCC(=O)Nc1ccc2c(c1)OCO2)Cc1ccccc1	CYP2C9 inh 52.0
O=C(CNS(=O)(=O)c1ccc(F)cc1)Nc1ccc(C(F)(F)F)cc1	CYP2C19 inhib 65, CYP2C9 inh 55
Cc1cc(=O)oc(C)c1C(=O)NCc1ccccc1	none
CCOC(=O)c1cnc(-c2ccccc2)nc1Oc1ccccc1	none
Cc1ccc(-c2cc(C(=O)NCc3cccs3)no2)cc1	none
Cc1nn(Cc2ccccc2Cl)c(C)c1NC(=O)CCCn1nc(C)c([N+](=O)[O-])c1C	none
Cc1ccc(-c2cc(C(=O)Nc3nn[nH]n3)c3ccccc3n2)cc1	none
CCOC(=O)c1c(C=O)c(C)n(Cc2ccc(C)cc2)c1C	CYP2C19 inhib 76.4, CYP2C9 inh 95.8
CS(=O)(=O)N1N=C(c2ccc(Cl)cc2)CC1c1cccs1 (stereo not drawn)	CYP2C19 inhib 94.3, CYP2C9 inh 56.0
Cc1cc(NC(=O)c2ccccc2NS(=O)(=O)c2c(C)c(C)cc(C)c2C)no1	CYP2C9 inh 66.4
CCCCn1c(SCC(=O)c2ccc3c(c2)OCCO3)nnc1-c1ccoc1C	CYP2C19 inhib 96, CYP2C9 inh 90
Cc1cc(C2=CC(C)(c3cc(C)oc3C)Nc3nc(C(F)(F)F)nn32)c(C)o1 (stereo not drawn)	CYP2C9 inh 87.3
CCC(C)NC(=O)Cc1cn(C)c2ccccc12 (stereo not drawn)	CYP2C19 inhib 60.5
O=C(CCS(=O)(=O)c1cccs1)NC1CCCCCC1	none
Cc1ccc(C(O)P(=O)(OC2CCCCC2)OC2CCCCC2)cc1 (stereo not drawn)	CYP2C19 inhib 89, CYP2C9 inh 62
Cc1ccccc1SCC(=O)Nc1cccc(C#N)c1	none
O=C(c1ccccc1C(=O)N1CCN(c2ccc(F)cc2)CC1)N1CCN(c2ccc(F)cc2)CC1	CYP2C19 inhib 54.0, CYP2C9 inh 87.8
Cn1nc(-c2ccc(C(=O)NCC3CCCO3)cc2)c2ccccc2c1=O (stereo not drawn)	none
CN(C(=O)c1ccc(Cl)cc1)C1=CCCCC1CCC#N (stereo not drawn)	CYP2C19 inhib 64.3
CC1(C(=O)O)Cc2ccccc2C(=O)O1 (stereo not drawn)	none
Cc1occc1-c1nnc(SCCCC(=O)c2ccc(F)cc2)n1C	CYP2C19 inhib 71.5, CYP2C9 inh 54.1
Brc1ccccc1-c1nnc(CSc2nncn2-c2ccccc2)o1	CYP2C9 act 2.4, CYP2C19 inhib 68
CCOC(=O)CSc1nc2ccccc2c(=O)n1CCCCCC(=O)NCc1ccco1	CYP2C19 inhib 60, CYP2C9 inh 97
COc1ccc(C2C(C(=O)NC(C)C)c3ccccc3C(=O)N2C)cc1OC (stereo not drawn)	none
O=S(=O)(c1ccccc1)c1cnc(-c2cccnc2)nc1-c1ccc(Cl)c(Cl)c1	CYP2C19 inhib 71.9, CYP2C9 inh 63.9
CCOC(=O)c1c(NC(=O)c2c(-c3ccccc3)noc2C)sc(C)c1-c1ccccc1	none
Cc1ccc2nc3c(cc(C#N)c(=N)n3CC3CCCO3)c(=O)n2c1 (stereo not drawn)	none
Cc1cc(C2C(=O)C(C(=O)c3ccc(Cl)cc3)C(=O)CC2(C)C)on1 (stereo not drawn)	none
Cc1noc(/C=C/NCc2cccnc2)c1S(=O)(=O)N(C)CC(=O)N1CCc2ccccc21	CYP2C9 inh 78
COc1ccccc1NC(=O)c1ccc(NC(=O)CSc2nnnn2C)cc1	none
Cc1nc(SCC(=O)c2ccccc2)n[nH]1	PLAP act 2.2, CYP2C9 inh 52.2
CN(C(=O)c1ccc2c(c1)OCO2)C1(C(=O)NC2CCCC2)CCCCC1	none
COc1ccc2c(=O)c(-c3ccccc3C)c(C)oc2c1	none
COc1cccc(N2C(=O)C(c3ccccc3)=C(c3nc4ccccc4s3)C2NC(C)=O)c1 (stereo not drawn)	CYP2C19 inhib 55.9, CYP2C9 inh 51.4
CC(=O)C1=C(C)NC(=O)NC1c1ccccc1 (stereo not drawn)	none
CC(=O)O/N=C/c1c(N2CCOCC2)n(C)c2ccccc12	none
O=C(Cc1ccc(-n2c(=S)[nH]c3ccccc3c2=O)cc1)N1CCN(c2ccccc2)CC1	CYP2C19 inhib 55
O=c1ccc2cc(S(=O)(=O)N3CCN(c4cc(Cl)ccc4Cl)CC3)ccc2o1	CYP2C19 inhib 74, CYP2C9 inh 88
COCCNC(=O)C1CCCN(c2nn3c(=O)cc(C)nc3s2)C1 (stereo not drawn)	none
CCC1(CC)Nc2ccccc2C(=O)N1c1ccc(NC(C)=O)cc1	CYP2C19 inhib 74
C=CCn1c(SCCCc2ccccc2)nc2c1c(=O)[nH]c(=O)n2C	CYP2C19 inhib 76, CYP2C9 inh 63
Cc1cc(=O)n2[nH]c(COc3ccccc3)nc2n1	none
O=C(Nc1cccc(Cl)c1)O/N=C\c1ccncc1	CYP2C19 inhib 88.6, CYP2C9 inh 89.9
C/C=C/Cn1c(SCCCc2ccccc2)nc2c1c(=O)[nH]c(=O)n2C	CYP2C19 inhib 58, CYP2C9 inh 77
Cc1oc(C(=O)O)cc1CSc1nnc(-c2ccccc2)n1C	none
CC(=N\O)/C(CN(C)C)=N/O	none
CCOC(=O)C(NC(=O)CC)(Nc1ccc(S(=O)(=O)Nc2onc(C)c2C)cc1)C(F)(F)F (stereo not drawn)	none

Bioassay records (PubChem BioAssay)
